# Assay results as given in PubChem BioAssay AID1569 (National Center for Advancing Translational Sciences (NCATS), 2009).
# Results filed as inconclusive are left out. Active and inactive are the calls of the source. Calls follow the shape of the dose curve; as a rule, active = well fitted inhibition curve with a large enough effect; inconclusive = small, poorly fitted or top-dose-only effect, or effect the other way, or another doubt; inactive = no such curve, though single readings can be large or run the other way.
# Experiment: Confirmation Concentration-Response Assay for lipid storage modulators; also: nearly all actives have a fitted effect of over 80% in size
# Settings: Drosophila S3 cells, lipid droplet BODIPY/CellTracker ratio, 18-24 h; series mostly up to 46.1 µM
# Outline: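 Cells at 5,000/well received compound as a titration plus oleic acid (added as 400 uM solution) and were incubated 18–24 h at 24 °C. BODIPY 493/503 lipid signal and CellTracker Red cell count were read by 488-nm laser-scanning cytometry. Activity was normalised to 20 uM Triacsin C.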
# Potency is read from the fitted curve at half-maximal effect.
row,Structure (SMILES),Potency
1,COc1ccc(CCNC(=O)CSC2=NS(=O)(=O)c3ccccc3N2)cc1OC,inactive
2,COc1ccc2oc(C(=O)OCC(=O)NCCc3ccc(S(N)(=O)=O)cc3)c(C)c2c1,4.99 µM (active)
3,Nc1c(C(=O)Nc2ccc(S(=O)(=O)N3CCCC3)cc2)sc2nc3ccc(OC(F)(F)F)cc3cc12,8.88 µM (active)
4,COc1ccc(CCNC(=O)CSc2nc3[nH]ncc3c(=O)n2-c2ccc(Cl)cc2Cl)cc1OC,inactive
5,Cc1ccc(NC(=O)CNC(=O)CC23CC4CC(CC(C4)C2)C3)c(O)c1,2.23 µM (active)
6,O=C(Nc1ccc(N2CCOCC2)cc1N1CCOCC1)c1ccc(Br)cc1,inactive
7,COc1ccc(CCNC(=O)COc2ccc(-c3ccccc3)cc2)cc1OC,inactive
8,O=C(NC1CCCc2c1cnn2-c1ccc(F)cc1F)c1cnccn1 (stereo not given),0.445 µM (active)
9,O=C(O[C@H]1[C@H](Cc2ccccc2)NS(=O)(=O)[C@H]2C[C@@H]3C=C[C@]12O3)c1ccc([N+](=O)[O-])cc1,28.1 µM (active)
10,O=C(NC1CCCc2c1cnn2-c1ccccc1F)c1ccccn1 (stereo not given),0.0079 µM (active)
11,CCN(CC)S(=O)(=O)c1cccc(NC(=O)CNc2cccc(S(=O)(=O)N3CCCC3)c2)c1,1.99 µM (active)
12,Cc1cc(C(=O)NC2CCCc3c2cnn3-c2ccccc2F)nc(C)n1 (stereo not given),1.41 µM (active)
13,CCCc1ccc(-c2csc(NC(=O)Cc3cccs3)n2)cc1,1.58 µM (active)
14,Cc1cc(C(=O)O[C@H]2[C@H](Cc3ccccc3)NS(=O)(=O)[C@H]3C[C@@H]4C=C[C@]23O4)ccc1[N+](=O)[O-],inactive
15,Cc1ccc(C(=O)NC2CCCc3c2cnn3-c2ccc(F)cc2F)cn1 (stereo not given),3.97 µM (active)
16,CCOC(=O)c1cc2c(ccn2C)n1CC(=O)N1C(C)CCCC1C (stereo not given),11.2 µM (active)
17,COc1ccc(C)cc1NC(=O)C1CCN(S(=O)(=O)c2cccc3cccnc23)CC1,15.8 µM (active)
18,CCCCCCCCCCCCCCCC[n+]1cccc2ccccc21,1.22 µM (active)

row,Structure (SMILES),Potency
1,Cc1ccc(NC(=O)CN(C)C(=O)Cn2ncc(Cl)c(Cl)c2=O)cc1,28.1 µM (active)
2,O=C(NCc1cccnc1)Nc1cc(Cl)cc(Cl)c1,inactive
3,CC(C)(C)c1ccc(/C=C2\SC(=O)N(CCNC(=O)c3cccc(S(=O)(=O)N4CCOCC4)c3)C2=O)cc1,8.88 µM (active)
4,Cc1ccccc1C(=O)N1CCC(C(=O)Nc2ccc(S(=O)(=O)N3CCCCC3)cc2)CC1,inactive
5,Cc1ccc(-c2noc(C3CCCN(C(=O)c4ccccc4Br)C3)n2)cc1 (stereo not given),inactive
6,Cc1ccc(C(NC(=O)C2CCCCC2)c2c(O)ccc3ccccc23)cc1 (stereo not given),17.7 µM (active)
7,CN(Cc1cccc(F)c1)C(=O)c1ccc2c(=O)n3c(nc2c1)CCC3,inactive
8,CCOc1ccc(CCNC(=O)COC(=O)c2ccc(Cl)nc2)cc1OCC,inactive
9,Cc1ccc(C)c(S(=O)(=O)N2CCN(CC(=O)Nc3sccc3C#N)CC2)c1,9.96 µM (active)
10,Cc1ccc(-n2ncc3c2CCCC3NC(=O)c2cnccn2)cc1C (stereo not given),0.141 µM (active)
11,O=C(CC(O)(C(F)(F)F)C(F)(F)F)Nc1ccc(Cl)c(Cl)c1,9.96 µM (active)
12,COc1ccc(CCNC(=O)CCC(=O)c2cccs2)cc1OC,inactive
13,COc1cccc(-n2nnnc2SCC(=O)NCCc2ccc(OC)c(OC)c2)c1,inactive
14,COC(c1ccccc1)c1nnc(CCC(=O)NC2C3CC4CC(C3)CC2C4)o1 (stereo not given),5.6 µM (active)
15,COc1ccc(CCNC(=O)CC2SC(N)=NC2=O)cc1OC (stereo not given),inactive
16,COc1ccc(CCNC(=O)c2cc3sc(Cl)cc3n2C)cc1OC,inactive
17,CCC(=O)c1ccc(OCC(=O)Nc2ccc(N3CCOCC3)cc2N2CCOCC2)cc1,inactive
